Reference: ChEMBL document CHEMBL1157539, “Thousands of chemical starting points for antimalarial lead identification” (Nature, 2010)

The compounds below were run on HepG2 (assay: GSK_TCMDC: Percent inhibition of human HepG2 cell line. Test compounds present at 10uM.).
Format: functional

Structure (SMILES) | Inhibition
CC(C)N1CCC(N(Cc2ccc(-c3ccc(C(F)(F)F)cc3)cc2)C(=O)Cn2c(SCc3cccc(F)c3F)cc(=O)c3c2CCC3)CC1.O=C(O)C(O)C(O)C(=O)O | 44%
COc1c(C2CCN(CCCCNC(=O)c3ccc(-c4ccc(C#N)cc4)nc3)CC2)ccc2c1CCCC2 | 54%
Cc1cc(Cc2ccc(S(=O)(=O)c3cc4c(cc3O)CCN(C)CC4)cc2)ccc1Cl.Cl | 7%
Cc1ccc(-n2cc(CNCCc3nc(C)c[nH]3)c(-c3ccc(F)cc3)n2)cc1 | 15%
O=C(N[C@@H](CC1CCCCC1)C(=O)NC1CC1)c1ccc(O)c(-c2cccc(C(F)(F)F)c2)c1 | 0%
O=C(Nc1ccccc1F)N(CCCn1ccnc1)Cc1csc(-c2ccc(CNCc3ccccc3)cc2)n1.O=C(O)C(F)(F)F | 24%
Clc1ccc2c(N3CCCNCC3)ccnc2c1 | 11%
O=C(NC1CCN(Cc2ccc3c(c2)OCCO3)CC1)c1ccc(-c2cccc(C(F)(F)F)c2)s1.O=C(O)C(F)(F)F | 99%
O=c1cc(NCCCNCc2cc(C(F)(F)F)ccc2Cl)[nH]c2ccccc12 | 25%
O=C(O)C(F)(F)F.O=S(=O)(NCCN1CCCC1)c1cccc(-c2ccc(CNCc3ccsc3)cc2)c1 | 33%
Brc1cc(CNCCCNc2nc3ccccc3[nH]2)sc1Br.Cl | 10%
NCCCNc1ccnc2cc(Cl)ccc12 | 14%
COc1ccccc1CC1CCCN(C2CCC(NC(=O)c3cc4ccccc4[nH]3)CC2)C1 (configuration not stated) | 23%
O=C(NCc1ccc(C(=O)NCc2cccc3ccccc23)cc1)c1ccc(O)c(-c2ccc(Cl)c(Cl)c2)c1 | 0%
C[C@H](Cc1ccc(OCCNC[C@H](O)c2cccc(Cl)c2)cc1)NC[C@H](O)c1ccc(Cl)c(Cl)c1.O | 69%
N=C(N)NCCCN(Cc1ccccc1)c1ccc(Cl)cc1.O=S(=O)(O)O | 0%
NC(=O)c1cnc2cc(-c3ccncc3)cc(Nc3ccc(NC(=O)C4CCCCC4)cc3)c2c1 | 58%
CS(=O)(=O)NCCCNCc1ccc(-c2ccc(-c3nc4cc(C(F)(F)F)ccc4[nH]3)s2)cc1.O=C(O)C(F)(F)F | 21%
CN(C)CCNC(=O)c1csc(Nc2ccc(Cl)c(Cl)c2)n1 | 4%

Structure (SMILES) | Inhibition
C[C@H](Cc1ccc(OCCCCCOc2ccc(C[C@@H](C)NC[C@H](O)c3cccc(Cl)c3)cc2)cc1)NC[C@H](O)c1cccc(Cl)c1.Cl | 99%
Cc1[nH]c(C)c(-c2ccc(-c3ccc(OC(F)(F)F)cc3)cc2)c(=O)c1Cl | 24%
Cc1nc2c(=O)sc3ccccc3c2n1Cc1ccccc1 | 0%
O=C(Nc1ccccc1)Nc1cccc(-c2nn3c(OCCN4CCCC4)cccc3c2-c2ccncc2)c1 | 30%
CC(=O)N(C)/N=C/[C@H](CCc1ccccc1)NC(=O)[C@H](CC(C)C)NC(=O)c1cccc(OCCN2CCOCC2)c1 | 5%
CCC(C)(C)n1c(C)cc2c3c(N)nc(N)nc3ccc21 | 69%
C[C@H](Cc1ccc(CCc2ccc(C[C@@H](C)NC[C@H](O)c3cccc(Cl)c3)cc2)cc1)NC[C@H](O)c1cccc(Cl)c1.Cl | 100%
N#Cc1ccc(N[C@@H](CC2CCCCC2)C(=O)NCc2cc(F)c(F)cc2F)c2ccccc12.O=C(O)C(F)(F)F | 12%
COc1ccc2c(=O)c3ccc(OC)cc3[nH]c2c1 | 12%
COc1ccc(-c2cccc(NC(=O)c3ccc(Cl)cc3)c2)cc1CN(C)CCN(C)C.O=C(O)C(F)(F)F | 37%
COc1ccc(CCn2c(=N)c(C(=O)NC3CCCC3)cc3c(=O)n4ccccc4nc32)cc1 | 11%
CN1CCN(c2ccnc3ccc(NC(=O)Cc4ccc(Br)c5ccccc45)cc23)CC1 | 8%
CC(C)CC(C)NC(=O)C1Cc2c([nH]c3ccc(F)cc23)C2(CCN(Cc3ccccc3)CC2)N1 (configuration not stated) | 18%
Cn1nccc1C(=O)NCCNCc1cccc(-c2cccc(-c3nc4cc(C(F)(F)F)ccc4[nH]3)c2)c1.O=C(O)C(F)(F)F | 39%
Brc1ccc(Nc2nc(NCC3CCCO3)c3ccccc3n2)cc1 (configuration not stated) | 13%
CCNc1nc(OCC(F)(F)F)nc(N(c2ccccc2)c2ccccc2)n1 | 5%
OC(c1ccccc1)C1CN(CCc2ccccc2)CCC1(O)c1ccccc1 (configuration not stated) | 0%
COc1ccc(F)cc1-c1ccc(C(=O)N2CCCN(c3ccc(C#N)cn3)CC2)cc1 | 9%
